From PubChem BioAssay
This is a sample that favours compounds with a hit; in the whole collection about 11% have one here.
AMA1 RON2 block: qHTS for Inhibitors of AMA1-RON; Towards Development of Antimalarial Drug Lead: Primary Screen | Plasmodium falciparum AMA1 (3D7) - RON2 peptide interaction | AlphaScreen AMA1-biotinylated RON2 peptide binding | Potency, µM (titrated, usually from 58.2 µM), hits mostly inhibitors | hit rate 0.2% among 360,000; note: nearly all actives have a fitted effect of over 45% in size
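AMA1 (3D7) with his tag at 25 nM final met compounds first, then biotinylated RON2 peptide at 25 nM; detection used donor plus acceptor beads, 10 µg/mL apiece, read by AlphaScreen after 30 min at room temperature.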
Pf growth 96h: Primary qHTS for delayed death inhibitors of the malarial parasite plastid, 96 hour incubation; P. falciparum luciferase reporter growth, 96 h; Potency, µM (titrated, usually from 28.7 µM), usual class: inhibitors; hit rate 6.9% among 320,000; AID 504834, 2011
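P. falciparum expressing integrated firefly luciferase grown in erythrocytes (2% hematocrit, 0.05% parasitemia final) with compounds for 96 hours at 37 C, 5% CO2. Growth inhibition read as loss of luminescence after adding luciferase detection reagent.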
Pf growth 48h: Primary qHTS for delayed death inhibitors of the malarial parasite plastid, 48 hour incubation | P. falciparum luciferase growth in erythrocytes, 48 h | Potency, µM (doses to about 28.7 µM), actives largely listed as inhibitors | hit rate 5.9% among 310,000 | AID 504832, 2011
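A one-generation exposure of luciferase-tagged malaria parasites in RPMI 1640/Albumax erythrocyte culture, 37 C and 5% CO2. Inhibition is inferred from decreased luminescence after adding detection reagent.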
HCV inhibitor: qHTS Assay for Inhibitors of Hepatitis C Virus (HCV). Huh7.5.1 HCVcc-Cre infection, luciferase reporter, 44 h. Potency, µM (highest dose often 41.8 µM), actives largely listed as inhibitors. hit rate 3.4% among 340,000. AID 651820, 2012
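Cells (1,000/well) were plated 4 h before compound, then infected with HCVcc-Cre virus (~0.5 moi). After 44 h further culture, infection was read as luciferase luminescence following a 15 min substrate incubation at room temperature.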
Of the large screens only hits and unclear results are named; the others gave an inactive call. Calls come from the whole dose curve; as a rule, active = well fitted curve in the direction sought with a large enough effect; inconclusive = small, poorly fitted or top-dose-only effect, or another doubt; inactive = no such curve, though single readings can be large; an effect the other way counts as inactive or inconclusive.

C=CCOc1nc2sc(C)c(C)c2c(=O)n1-c1ccccc1	Pf growth 96h 8.3µM
Cc1c(CN2CCC(CO)(Cc3cccc(C(F)(F)F)c3)CC2)c2ccccc2n1C	Pf growth 96h inconclusive, Pf growth 48h 3.7µM, HCV inhibitor inconclusive
CCCc1noc2c1/C(=N\O)CC(c1ccccc1)C2 (stereo not given)	Pf growth 96h inconclusive, Pf growth 48h 9.28µM
Cc1cc(NC(=O)CCC(=O)N(c2ccccc2)C(C(=O)NC2CCCC2)c2ccc(F)cc2)no1 (stereo not given)	Pf growth 96h inconclusive
COc1ccc(-c2oc(=O)c3cc(OC)c(OC)cc3c2-c2cc(F)cc(OC)c2)cc1	Pf growth 96h 2.9µM, Pf growth 48h inconclusive, HCV inhibitor inconclusive
[O-]/C(=C(\C(=S)Nc1cccc2ccccc12)[n+]1ccccc1)c1ccc(Cl)s1	Pf growth 96h inconclusive, Pf growth 48h inconclusive
O=S1(=O)Nc2c(ccc3cccnc23)-c2ccccc21	Pf growth 48h 2.62µM, HCV inhibitor inconclusive
O=C(COc1cccc(C(F)(F)F)c1)Nc1ccc(S(=O)(=O)N2CCCC2)cc1	Pf growth 48h inconclusive, HCV inhibitor 11.2µM
CC12C=CC(=O)C=C1[C@@H](F)CC1C2C(O)CC2(C)C1CC[C@]2(O)C(=O)CO (stereo not given in full)	Pf growth 96h inconclusive (no result: AMA1 RON2 block, HCV inhibitor)
Cc1ccc(OCCNC(=O)CCNC(=O)c2ccc(Cl)cc2)cc1	none
O=C(Nc1ccc(Cl)cc1)c1cc2c(cc1O)[nH]c1ccccc12	Pf growth 96h inconclusive, Pf growth 48h 10µM, HCV inhibitor inconclusive
O=[N+]([O-])c1ccc(Nc2nc(N/N=C\c3ccc4c(c3)OCO4)nc(N3CCCCC3)n2)cc1	Pf growth 96h 2.6µM, Pf growth 48h 2.1µM, HCV inhibitor inconclusive
CC(=O)c1ccc(N2CCN(S(=O)(=O)c3ccc4c(c3)NC(=O)CO4)CC2)cc1	Pf growth 96h inconclusive
CCCCc1ccc(NC(=O)CSc2nc(=O)n(CCN(C)C)c3c2CCC3)cc1	Pf growth 96h inconclusive, Pf growth 48h 12µM, HCV inhibitor inconclusive
COc1ccc(Cl)cc1NC(=O)C1CCCO1 (stereo not given)	HCV inhibitor inconclusive
Cn1cc(C(=O)NC2CCCCC2)c(=O)c2cc(S(=O)(=O)N3CCOCC3)ccc21	Pf growth 96h inconclusive, Pf growth 48h inconclusive
O=C(OCC(=O)N(CCc1ccccc1)Cc1ccccc1)c1ccc(F)c(S(=O)(=O)N2CCOCC2)c1	none (no result: Pf growth 96h, Pf growth 48h)
Cc1ccc(NS(=O)(=O)c2cc(NC(=O)c3ccc4c(c3)NC(=O)CS4)ccc2C)c(C)c1	Pf growth 96h inconclusive, Pf growth 48h inconclusive, HCV inhibitor 11.2µM
CC(=O)c1ccc(NC(=O)N2C3CCC2CC(O)(c2cccnc2)C3)cc1 (stereo not given)	Pf growth 96h inconclusive
CCn1ncc(CN2CCCC(C(=O)c3cccc(OC(C)C)c3)C2)c1C (stereo not given)	Pf growth 48h inconclusive, HCV inhibitor inconclusive
COc1ccc(/C=C/C(=O)NC2CCN(Cc3ccccc3)CC2)cc1OC	Pf growth 96h inconclusive, Pf growth 48h inconclusive
CCN(CC(=O)Nc1ccc(NC(C)=O)cc1)C(=O)c1cc(-c2ccccc2)nn1-c1ccccc1	Pf growth 96h inconclusive, Pf growth 48h inconclusive
N=c1c(C(=O)NCc2ccc(F)cc2)cc2c(=O)n3ccccc3nc2n1CC1CCCO1 (stereo not given)	Pf growth 48h 11.7µM, HCV inhibitor inconclusive
Cc1ccccc1Cn1c(=O)c2c(nc3n2CCCN3Cc2ccccc2)n(C)c1=O	none (no result: Pf growth 96h, Pf growth 48h)
C=CC[C@H](CC(=O)N(CCO)Cc1ccccc1)C(=O)NC[C@@H](OC(=O)[C@@H](CC=C)Cc1ccc(F)cc1)c1ccccc1	HCV inhibitor 7.9µM (no result: Pf growth 96h, Pf growth 48h)
CCCNC(=O)CCCN1C(=O)c2ccccc2Sc2ncccc21	Pf growth 96h inconclusive
CCCCN(C(=O)C1CC(=O)N(c2ccc(CC)cc2)C1)c1c(N)n(CCC)c(=O)[nH]c1=O (stereo not given)	none
CCCCNC(=O)N1CCN(Cc2cccc(F)c2)CC1	Pf growth 96h inconclusive
O=C(NCc1ccccn1)[C@H]1C[C@@H]1[C@H](NP(=O)(c1ccccc1)c1ccccc1)c1ccccc1	Pf growth 96h inconclusive
CCOC(=O)c1cc(-c2ccc(C)o2)nn1CCC#N	Pf growth 96h 12µM, Pf growth 48h inconclusive
O=C(OCC(=O)N1CCN(c2ccccc2)CC1)c1ncc(Cl)c(Cl)c1Cl	none
CCOCc1c(C(=O)N2CCN(CC(=O)Nc3ccc(F)cc3)CC2)oc2ccccc12	Pf growth 96h inconclusive, Pf growth 48h inconclusive
COC(=O)c1cc(NS(=O)(=O)c2ccc(C)c3ccccc23)ccc1N1CCOCC1	HCV inhibitor 22.4µM
Cn1c(CCNC(=O)c2ccco2)nc2cc([N+](=O)[O-])ccc21	Pf growth 96h 2.6µM
NC(=O)NC(=O)C(c1ccccc1)N1CCN(S(=O)(=O)Cc2ccccc2)CC1 (stereo not given)	none
